# Screening data: PubChem, National Center for Advancing Translational Sciences (NCATS)
# AmpC inh detg – qHTS Inhibitors of AmpC Beta-Lactamase (assay with detergent) | Potency, µM (titrated, usually from 114 µM), inactives show at the highest dose activity change, negative = inhibition, most hits filed as inhibitors | hit rate 0.041% among 370,000 | AmpC hydrolysis of nitrocefin, absorbance 480 nm, 0.01% Triton;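 further: 0% = no-compound wells and -100% = no-enzyme wells; nearly all actives have a fitted effect of over 25% in size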
# Target sequence (P00811 whole entry, looked up): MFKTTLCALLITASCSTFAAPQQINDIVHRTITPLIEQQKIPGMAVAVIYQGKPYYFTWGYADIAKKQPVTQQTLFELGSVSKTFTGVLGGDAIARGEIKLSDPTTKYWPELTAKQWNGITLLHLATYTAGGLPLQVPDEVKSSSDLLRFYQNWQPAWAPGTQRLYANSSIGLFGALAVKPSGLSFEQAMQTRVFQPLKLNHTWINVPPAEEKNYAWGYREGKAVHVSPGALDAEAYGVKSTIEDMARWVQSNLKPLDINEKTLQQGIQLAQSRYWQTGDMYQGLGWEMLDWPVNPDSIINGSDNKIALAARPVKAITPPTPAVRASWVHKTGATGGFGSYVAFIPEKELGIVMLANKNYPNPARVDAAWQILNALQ
#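 AmpC (5.3 nM in the dispensed reagent) in 20 mM phosphate pH 7.0 with 0.01% (detergent screen) or 0.0001% Triton X-100 was preincubated with compounds for 15 min at room temperature. Nitrocefin was then added from an 800 uM solution, and hydrolysis was followed at 480 nm.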
# RE007 growth inh – qHTS Assay for Inhibitors of the HIV-1 protein Vpr | S. pombe RE007 Vpr strain, BacTiter-Glo ATP luminescence, 24 h | Potency, µM (highest dose often 92.2 µM), for inactives: at the top dose activity change, negative = less growth, actives largely listed as inhibitors | hit rate 0.21% among 360,000 | AID 651644, 2012; active means well fitted falling curve with a large enough effect; inconclusive means small, poorly fitted or top-dose-only effect; inactive means no such curve, though single readings can be large or run the other way; further: on the % scale 0 is the no-effect control and ±100 the full control effect; nearly all actives have a fitted effect of over 50% in size
#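 Fission yeast strain RE007, carrying one chromosomally integrated HIV-1 vpr copy, was seeded at OD 0.01 in PMG+AL medium with 23 nL pinned compound. After 24 h at 30 °C and 99% humidity, viability was read by BacTiter-Glo luminescence.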
# AmpC no deterg – qHTS Inhibitors of AmpC Beta-Lactamase (assay without detergent). P00811. AmpC nitrocefin hydrolysis, absorbance 480 nm, 0.0001% Triton. Potency, µM (highest dose often 57.1 µM), without a hit: at the top dose activity change, negative = inhibition, actives largely listed as inhibitors. hit rate 0.52% among 330,000;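 further: plate controls were no compound for no effect and no enzyme for full effect; nearly all actives have a fitted effect of over 20% in size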
#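 20 mM phosphate pH 7.0 + 0.01% (detergent screen) or 0.0001% Triton X-100; 5.3 nM AmpC reagent; cpd preinc 15 min RT; nitrocefin (800 uM stock) to start; A480 q20 s × 4 min; Activity was normalised to no-enzyme and no-compound control wells.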
# SARS PLpro yeast – qHTS of Yeast-based Assay for SARS-CoV PLP. S. cerevisiae expressing SARS-CoV PLpro, growth rescue. Potency, µM (top dose mostly 32.9 µM), inactives show at the highest dose activity, positive = growth rescue, actives largely listed as activators. hit rate 0.19% among 330,000. AID 485353, 2010; calls by dose curve; further: 0% is about no effect; nearly all actives have a fitted effect of over 55% in size
# TbPYK inhibitor – qHTS of Trypanosoma Brucei Inhibitors | pyruvate kinase (Trypanosoma brucei), Q57TT1 | TbPYK enzyme, Kinase-Glo Plus ATP luminescence, 45 min | Potency, µM (series often up to 76.8 µM), for the others: at the highest dose activity, negative = inhibition, hits mostly inhibitors | hit rate 0.12% among 410,000 | AID 624173, 2012; further: on the % scale 0 is the no-effect control and ±100 the full control effect; nearly all actives have a fitted effect of over 50% in size
#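 Luminescent Kinase-Glo Plus end-point after 45 min room-temperature reaction of T. brucei pyruvate kinase started with 130 uM ADP (final). Buffer TEA 50 mM pH 7.2 with KCl, MgCl2, BSA, Tween-20; titration-based qHTS with fitted concentration-effect curves.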
# Sm TGR block – qHTS Assay for the Inhibitors of Schistosoma Mansoni Peroxiredoxins; Schistosoma mansoni thioredoxin glutathione reductase (TGR), Q962Y6; Potency, µM (doses to about 114 µM), for the others: top-dose activity change, negative = inhibition, usual class: inhibitors; AID 485364, 2010; purified TGR, DTNB reduction, TNB absorbance 405 nm; hit rate 3% among 360,000; further: on the % scale 0 is the no-effect control and ±100 the full control effect; nearly all actives have a fitted effect of over 60% in size
#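 Kinetic colorimetric format: TGR-catalysed, NADPH-driven DTNB reduction monitored via TNB absorbance. Enzyme dispensed at 20 nM; compound exposure 15 min at room temperature before reaction start.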
# * marks the source's active call; other numbers are inactive results; ? = inconclusive; / = no result shown; [ ] = dose if it differs, or a comment. In the library only some 3.3% were active in any assay of this set; here they are far more common. Unless noted, the call rests on the fitted dose curve; in most records, active means well fitted curve in the direction sought with a large enough effect; inconclusive means small, poorly fitted or top-dose-only effect, or another doubt; inactive means no such curve, though single readings can be large; an effect the other way counts as inactive or inconclusive. Potency means the concentration at half of the fitted maximal effect.
SMILES,AmpC inh detg,RE007 growth inh,AmpC no deterg,SARS PLpro yeast,TbPYK inhibitor,Sm TGR block
CC1=C(C(=O)NC2CCCC(C)C2C)C2(CCCCC2)OC1=O (stereo not given),-4%,10%,35µM*,22%,0%,8%
CC(C)Oc1ccc(CNC(=O)c2cccc(NC(=O)N3CCSc4ncccc43)c2)cc1,-3%,/,/,/,4%[15.4 µM],-4%
O=C(NCC1CCCO1)c1cc2nc(-c3ccco3)cc(C(F)(F)Cl)n2n1 (stereo not given),?,13%,-20%,5%,0%,45µM*
C[N+](C)(C)c1ccc(/C=N/Nc2nc(Cl)c(C#N)c(Cl)c2Cl)cc1,?,-20%,-4%,-57%,-11%,45µM*
CN(C)C(CNC(=O)c1cccs1)c1cccnc1 (stereo not given),-15%,18%,-14%,1%,3%,0%
CCC(C)N1CCN(C(=O)C2CCN(S(=O)(=O)c3c(C)noc3/C=C/c3ccco3)CC2)CC1 (stereo not given),3%,11%,190%,-1%,0%,45µM*
CCOC(=O)c1c(C)oc2ncnc(N3CCN(c4ccccc4)CC3)c12,3%,/,/,/,-1%,-3%
O=C(c1ccco1)N1CCN(C(=O)c2cc(-c3ccccc3)nc3ccccc23)CC1,?,-29%,67%,-3%,-11%,-14%
CCc1ccc(C(=O)COC(=O)C(Cc2c[nH]c3ccccc23)NC(=O)c2ccc(CC)cc2)cc1 (stereo not given),-6%,/,/,/,-1%[15.4 µM],13%
COc1ccc(N=C2NC(=O)/C(=C\C=C\c3ccco3)S2)cc1,2%,-19%,-41%,-1%,-3%,/
Cc1ccc(SCC(=O)OCC(=O)NC2CCCCCCC2)cc1,-18%,11%,18%,-6%,6%,-1%
CCOC(=O)COc1ccc2c(C)c(CCN(CC)CC)c(=O)oc2c1,/,/,/,/,21%,/
O=C1NC(=S)S/C1=C\c1ccc(SCc2ccco2)o1,?,0%,-49%,-97%,?,1.3µM*
CCc1ccccc1NC(=O)CCCSc1nc(-c2ccco2)cc(C(F)(F)F)n1,21%,/,/,/,-1%,0%
O=C1CC(N2CCN(c3ccc(O)cc3)CC2)C(=O)N1Cc1cccs1 (stereo not given),?,-27%,-12%,-30%,?,50µM*
Cc1cc(C)n(-c2nc3ccccc3c(=O)n2OCc2ccc(Cl)cc2)n1,-1%,-25%,14%,-15%,4%,-1%
O=S(=O)(NCC(c1ccc2c(c1)OCO2)N1CCOCC1)c1ccc(Br)cc1 (stereo not given),0%,-10%,27%,-3%,3%,-9%
Cc1cc(C)n(CC(=O)NC2C(=O)N3C(C(=O)O)=C(CSc4nnc(C)s4)CSC23)n1 (stereo not given),0%,-13%,-5%,-3%,-6%,25µM*
COc1cccc(/C=C/C(=O)OC(C)C(=O)Nc2c(C)n(C)n(-c3ccccc3)c2=O)c1 (stereo not given),-1%,-12%,17%,2%,3%,11%
O=C(Nc1ccc2oc(=O)ccc2c1)c1ccc(-c2cccc([N+](=O)[O-])c2)o1,2%,-1%,-36%,-1%,-2%,50µM*
Cc1ccccc1C(=O)N=c1c(C#N)cc2c(=O)n3cccc(C)c3nc2n1Cc1ccco1,-3%,/,-33%,-8%,/,?
CC(/C=C/c1ccco1)=N/NC(=O)CNc1ccccc1C,-11%,7%,-14%,0%,2%,35µM*
Cc1ccccc1S(=O)(=O)NC1OC(=O)C(Oc2ccccc2)=C1Br (stereo not given),7%,-23%,-14%,-1%,2%,8.9µM*
CCCN1CN(Cc2ccccc2)CNC1=S,-4%,-22%,-20%,11µM*,-11%,1%
c1ccc2c(c1)NCC1CCCN21 (stereo not given),-3%,-24%,-15%,-2%,-25%,32µM*
